High-throughput results (PubChem BioAssay)
This is a sample that favours compounds with a hit; in the whole collection about 4.6% have one here.
TRHR PAM – TRH receptor (human) allosteric enhancement. P34981. TRHR cells, fluo-8 calcium fluorescence, EC20 TRH enhancement. enhancement, % at 2 µM. 360,000 tested, 0.66% active; in the data active = enhancement above about 30%
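Enhancer read-out: after compound pinning and an initial kinetic agonist-mode read, an EC20 of TRH (10 nM final) was injected and fluo-8 calcium signal (Ex 480/Em 530) followed at 1 s/cycle for 100 cycles in TRHR-expressing cells.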
TRHR ag – TRH receptor (human) agonism; P34981; TRHR cells, calcium flux fluo-8, FDSS agonist mode; AID 493084; activation, % at 2 µM; 360,000 tested, 0.18% active
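TRHR-expressing cells, plated overnight in medium with 10% serum, were loaded with fluo-8 calcium dye at room temperature. After a 10 s baseline, library compound was pin-added and calcium release was recorded kinetically (ex 480/em 530) as agonist response.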
D1 antag – antagonists of human D1 dopamine receptor. HEK293 TREx D1 cells, calcium flux, dopamine EC80; hits give low values. activity change, negative = inhibition, % at 10 µM. P21728. 360,000 tested, 3.2% active. AID 504652; in the data active = activity change below about -30%
Target sequence (P21728 whole entry, looked up): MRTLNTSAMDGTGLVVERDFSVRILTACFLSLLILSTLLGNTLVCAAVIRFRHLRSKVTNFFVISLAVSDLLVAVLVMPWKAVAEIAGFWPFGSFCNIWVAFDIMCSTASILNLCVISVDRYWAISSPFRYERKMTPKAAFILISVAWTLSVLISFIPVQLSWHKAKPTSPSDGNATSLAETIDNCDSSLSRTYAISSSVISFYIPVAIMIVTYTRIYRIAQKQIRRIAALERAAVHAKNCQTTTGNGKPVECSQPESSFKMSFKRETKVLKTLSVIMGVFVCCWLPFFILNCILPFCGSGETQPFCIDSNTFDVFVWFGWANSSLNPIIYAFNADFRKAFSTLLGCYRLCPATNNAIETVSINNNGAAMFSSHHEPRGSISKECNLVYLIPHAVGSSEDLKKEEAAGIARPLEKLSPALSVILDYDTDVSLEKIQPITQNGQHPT
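Cells carrying a force-coupled, tetracycline-inducible human D1 receptor report calcium flux. Each well gets a 10 s baseline, compound with 180 s monitoring, then an EC80 dopamine stimulus with a second 180 s kinetic read.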
D1 agonist – human D1 receptor agonism. P21728. HEK293 T-REx D1 cells, calcium flux, agonist mode. activation, % at 2 µM. 360,000 tested, 1% active. AID 504660
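Agonism was scored from calcium flux recorded over 180 s (1 read/s) after pintool compound addition, following a 10-cycle baseline. Cells were inducible force-coupled HEK293 TREx D1, plated overnight at 30 C and loaded with no-wash calcium dye.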
D1 potentiator – human D1 dopamine receptor positive modulation. HEK293 TREx D1 cells, calcium flux, dopamine EC20 potentiation. P21728. potentiation, % at 10 µM. 360,000 tested, 0.036% active; in the data active = potentiation above about 30%
Of the large screens only hits and unclear results are named; the others gave an inactive call. Cut-off read from the data, not from the text of the source, unless noted: active = activation above about 30%; inactive = the rest.

Cc1ccc2[nH]c(=O)c(CN(CCCN(C)C)C(=S)NCCc3ccccc3)cc2c1	none
COc1cccc(C(=O)Nc2ccccc2SCc2cc(=O)c3cccc(C)c3[nH]2)c1	none
CSCCC(NC(N)=O)C(=O)NCc1ccc(Cl)cc1 (stereo unspecified)	none
CCOc1ccc(N2CC(C(=O)Nc3ccccc3N3CCOCC3)CC2=O)cc1 (stereo unspecified)	D1 antag -30
O=C1C=C(NC2=CC3OC(c4ccccc4)OCC3OC2=O)CCC1 (stereo unspecified)	D1 antag -31
COc1ccc(CCN2CCC(CNC(=O)c3cnn(-c4ccccc4)c3C3CCN(C(=O)OC(C)(C)C)CC3)CC2)cc1	D1 agonist 38
CC(=O)c1ccc(NC(=O)c2cn(C)c(=O)c3ccccc23)cc1	none
O=C(N/C(=C/c1cccnc1)C(=O)N1CCOCC1)c1ccccc1F	none
CCCCOc1ccc(C(=O)CCN2CCCCC2)cc1	D1 antag -35
CCCCn1c(=N)n(CC(=O)C(C)(C)C)c2ccccc21	none
Cc1ccc(/C=N/NC(=O)c2nnn(-c3nonc3N)c2-c2cccs2)cc1	D1 agonist 163
Cc1ccc(C(=O)C(C)OC(=O)C2CCN(c3ccc(C(F)(F)F)cn3)CC2)cc1 (stereo unspecified)	none
COc1cc(-c2c(-c3cccc(C)c3)oc3ccccc23)cc(OC)c1OC	none
CCCS(=O)(=O)c1nc(S(=O)(=O)c2ccc(C)cc2)c(NCCCN(C)C)s1	none
O=C(CSc1ncnc2c1oc1ccccc12)Nc1nc2ccccc2s1	D1 antag -48
O=C(NCC1CCCO1)C1CCCN1C(=O)NC1CCCCC1 (stereo unspecified)	none
CN(c1ccccc1)c1nc(N)c([N+](=O)[O-])c(N2CCOCC2)n1	none
CCc1ccc(S(=O)(=O)c2nnn3c2nc(NCCc2ccccc2)c2sccc23)cc1	none
COc1ccc2oc(=O)c(C(=O)C[n+]3cccc(C)c3)cc2c1	none
CC(=O)CN1C(=O)NC2(CCCc3ccccc32)C1=O (stereo unspecified)	none
COc1ccc(N/C=C2\C(=O)c3c(sc(C)c3C)N(C)S2(=O)=O)cc1	none
c1ccc(CNc2ncnc3c2cnn3-c2ccccc2)cc1	none
CC1(C(=O)NCCOc2ccccc2Cl)CC1(Cl)Cl (stereo unspecified)	D1 antag -65
CCCS(=O)(=O)N1CC(=O)N(c2ccc(C)cc2)C(C)(C(=O)NC2CCCCCC2)C1 (stereo unspecified)	none
Cc1ccc(N/C=C/c2onc(C)c2[N+](=O)[O-])cc1	D1 agonist 33
C#Cc1ccc(C(=O)NCc2ccc(N3CCCC3=O)cc2)cc1	D1 antag -32
O=C(COC(=O)c1cccnc1Cl)NCCCc1ccccc1	none
CCN(Cc1ccccc1)C(=O)c1cccc(S(=O)(=O)N2CCN(c3ccc(F)cc3)CC2)c1	D1 antag -63
COC(=O)N/N=C/c1cccs1	D1 antag -32
O=C(Nc1ccccc1F)c1nc(S(=O)(=O)Cc2ccccc2F)ncc1Cl	D1 antag -45
c1ccc(CCNCCOc2ccccc2)cc1	D1 antag -53
Cc1ccccc1Nc1nnc(SCc2cc(=O)n3ccsc3n2)s1	D1 antag -54
N#Cc1ccc(-c2ccco2)nc1SCc1ccccc1	D1 antag -93
CCOc1ccc(-c2cc(C(=O)O)c3ccccc3n2)c(OCC)c1	none
COc1ccc(S(=O)(=O)N(C)CC(=O)NC2CCCCC2)cc1Cl	none
O=C(N/N=C/c1sc2ccccc2c1O)c1cccc2ccccc12	D1 agonist 31
CCOc1ccc(S(=O)(=O)n2nc(C)cc2C)c2ccccc12	TRHR PAM 35
COc1cc(-c2nnc(-c3cccnc3)o2)cc(OC)c1OC	D1 antag -88
COc1ccc(/C=N/NC(=O)CNS(=O)(=O)c2ccccc2)cc1	D1 antag -38
Cc1nn(C)c(=O)c(N)c1-c1cc(-c2ccc(Cl)c(Cl)c2)n[nH]1	D1 antag -47
CCOc1ccc(C(=O)CCC(=O)N(CC)CC(=O)NCc2cccs2)cc1	none
COc1cc(CNCCCCO)ccc1OCc1ccccc1F	none
COc1ccc(C(=O)/C=C/c2cc(OC)c(O)c(OC)c2)c(F)c1	D1 agonist 52.3
CN(C)S(=O)(=O)c1ccc(C(=O)NCc2nnc(SCC(=O)Nc3ccc(F)cc3)n2-c2ccc(F)cc2)cc1	none
CNC(=O)c1c(NC(=O)c2ccc(S(=O)(=O)N3CCCc4ccccc43)cc2)sc2c1CCN(C)C2	TRHR PAM 34, D1 antag -57
O=S(=O)(NC1CCCCC1Nc1ccccc1)c1ccccc1 (stereo unspecified)	none
Cc1c(C(=O)N2CCNCC2)oc2ccccc12	none
CCOc1ccc(N2C(=O)CN(C)C2=S)cc1	none
COc1cccc(CN(Cc2cccnc2)S(=O)(=O)c2ccc(-n3cnnn3)c(C)c2)c1	D1 antag -32
CCOC(=O)C1(Cc2cccc(Cl)c2)CCCN(C(=O)c2cn[nH]c2)C1 (stereo unspecified)	none
CN(c1ccccc1)S(=O)(=O)c1cccc(NC(=O)CCNC(=O)c2ccc(Cl)cc2)c1	none
O=C(NCc1ccncc1)c1ccc(Br)o1	none
O=C(CCN1CCN(Cc2ccccc2)CC1)NNC(=O)Nc1cccc(Cl)c1	none
Cc1cc(C)c2c(=O)n(CC(=O)Nc3cccc(Cl)c3C)sc2n1	D1 agonist 37
COc1ccc(-c2cc(C(=O)Nc3cc(OC)c(OC)c(OC)c3)no2)cc1OC	TRHR PAM 39
Cc1cc(C(=O)CSc2n[nH]c(N)n2)c(C)n1-c1ccc2c(c1)OCO2	D1 antag -40
O=S(=O)(NC1CCCCC1N1CCOCC1)c1ccc(Cl)cc1 (stereo unspecified)	none
Cc1ccccc1-c1nsc(SCC(=O)Nc2ccc3c(c2)OCO3)n1	none
CCOc1ccc(NS(=O)(=O)c2ccc(C(=O)N3CCCC(C)C3)cc2)cc1 (stereo unspecified)	D1 antag -52, D1 agonist 59
COc1ccccc1NC(=O)C(C)OC(=O)CN1C(=O)C2CC=CCC2C1=O (stereo unspecified)	none
C=CCn1c(N)c(C(=O)Nc2ccccc2)c2nc3ccccc3nc21	D1 antag -36
Cc1cccc(OCC(=O)NCCc2nc3ccccc3[nH]2)c1C	none
CC(=O)c1cccc(N(C(=O)c2ccco2)C(C(=O)NC2CCCC2)c2cccs2)c1 (stereo unspecified)	none
COc1ccc(Br)cc1CSC(=N)N	none
CCOC(=O)c1c(C)[nH]c(C)c1S(=O)(=O)NCC(=O)Nc1cc(C)ccc1OC	none
O=C(COc1ccc2c(c1)CCC2)N1CCN(c2cccc(C(F)(F)F)c2)CC1	D1 antag -44
